SMILES strings stand for the structures.
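Further: kd values determined as follow-up on hits from a single-replicate KINOMEscan panel screen.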

In the first experiment the test system is RIPK2.
`CS(=O)(=O)CCNCc1nc(-c2ccc3ncnc(Nc4ccc5c(cnn5Cc5ccccc5)c4)c3c2)cs1.Cl.Cl` [GW569716] gave a Kd of 67 nM.
The same measure, in the same setting: the same measure for `O=C(Nc1n[nH]c2nc(-c3cccs3)c(Br)cc12)C1CC1` [SB-735297]: > 10000 nM.
Compound `Cn1cncc1-c1cc2c(Nc3ccc(OCc4ccccc4)cc3)ncnc2cn1` [GW281179] had a Kd of 65 nM. That is a double-digit nanomolar value.
Same read-out and setting: the same measure for `CC(C)c1ccc(O)cc1Nc1ccnc2ccc(C(F)(F)F)cc12` [GW482059]: > 10000 nM.

For the next experiment, the system named is ROCK1.
Consider `Cn1cncc1-c1cc2c(Nc3ccc(OCc4ccccc4)cc3)ncnc2cn1` [GW281179], for which the equilibrium dissociation constant (Kd) was found to be 590 nM. In other words, the sub-micromolar range.
Turning to `CC(C)c1ccc(O)cc1Nc1ccnc2ccc(C(F)(F)F)cc12` [GW482059], the Kd was > 10000 nM.
Turning to `c1ccc(-c2ccnc3[nH]ccc23)cc1` [SB-693578], the affinity, expressed as Kd, was 150 nM. In other words, the sub-micromolar range.

A further experiment concerns T1, RSK4(Kin.Dom.2-C-terminal).
T1 construct: gene RPS6KA6
In turn, `Fc1ccc(-c2nc[nH]c2-c2ccncc2)cc1` [SB-217360] yielded an equilibrium dissociation constant (Kd) of 310 nM. That is a sub-micromolar value.
On the same count and under the same terms, next, `Fc1ccc(-c2nc3n(c2-c2ccncc2)CCS3)cc1` [GI98581]: 260 nM; `Cc1cccc2c(-c3ccncn3)c(-c3ccc(F)cc3)nn12` [GW515532]: 6800 nM.

The Kd is the equilibrium constant for the complex coming apart.

The values above are taken from paper PMC5540273 (PLoS ONE, 2017).
